Assay results: PubChem BioAssay AID720561 (Broad Institute, 2013)
Measured potencies and affinities stand elsewhere. The source made the active and inactive calls. How the calls were made is not given here.

Experiment: suppression of HIF-dependent reporter luminescence – cell-based, dry powder samples, 2158-07, ARNT-TACC3 inhibitor project, dose response (AID 720561)
Conditions: HIF luciferase reporter cells; series mostly up to 50 µM; activity change, negative = inhibition: at the top concentration

Activity change, negative = inhibition, inactive:
Cc1c(C(=O)N(C)C)sc2nc(-c3ccccn3)[nH]c(=O)c12 76.3%, CC1CCN(S(=O)(=O)c2ccc(C(=O)Nc3nnc(-c4ccccn4)o3)cc2)CC1 0.208%, O=C(CSc1ccc(-c2ccccn2)nn1)Nc1ccccc1 226%, FC(F)(F)c1cc(-c2nn[nH]n2)cc(C(F)(F)F)c1 -1.41%, O=C(CSc1ccc(-c2ccccn2)nn1)N1CCCC1 118%, CC1CCN(S(=O)(=O)c2ccc(C(=O)Nc3nnc(-c4ccno4)o3)cc2)CC1 -3.2%, C=CC1=C(C(=O)O)N2C(=O)[C@@H](NC(=O)/C(=N\O)c3csc(N)n3)[C@H]2SC1 (stereo in doubt) -6.02%, Cc1ccc(C(=O)Nc2nc(-c3ccccn3)cs2)cc1S(=O)(=O)N1CCOCC1 128% [at 26 µM], O=C(CSc1ccc(-c2ccccn2)nn1)NC1CCCCC1 118% [at 26 µM]
